Compounds with a hit are over-represented: about 8.1% of the library has one in this group of screens.
PINK1 expr mod: A Quantitative High throughput Screen to Identify Chemical Modulators of PINK1 Expression; PINK1 immunofluorescence, high-content cytometry, 24 h; Potency, µM (titrated, usually from 76.6 µM), for inactives: at the top dose activation (PINK1 increase), usual class: activators; hit rate 0.2% among 410,000; AID 624263, 2012; active means well fitted activation curve with a large enough effect; inconclusive means small, poorly fitted or top-dose-only effect; cell line not stated here; further: % of control where 0% means no effect; nearly all actives have a fitted effect of over 65% in size
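Compound titrations (5 concentrations, 24 h) on a stable cell line; DMSO and CCCP controls. Endpoint: fixed-cell PINK1 immunofluorescence with mitochondrial, cell and nuclear markers, scanned by microplate cytometer.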
Sfp inh: qHTS Assay for Inhibitors of Bacillus subtilis Sfp phosphopantetheinyl transferase (PPTase). Potency, µM, inactives show largest response in the series, negative = inhibition, usual class: inhibitors. Biochemical Sfp PPTase activity, qHTS. hit rate 3.5% among 310,000. AID 1490, 2009. 4'-phosphopantetheinyl transferase ffp (Bacillus subtilis), Q9F4F7;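 further: the enzyme is Sfp with the accession as filed and its product quenches rhodamine fluorescence; 0% = enzyme reaction without inhibitor and -100% = no enzyme wells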
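With Hepes-Na pH 7.6 buffer containing 10 mM MgCl2, Sfp (15 nM) modified BHQ-2-YbbR (12.5 uM) using rhodamine-CoA (5 uM). Two reads 30 minutes apart at 525/598 nm yielded each well's rate.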
ClpP mod: qHTS Assay for Activators of ClpP | ATP-dependent Clp protease proteolytic subunit (Bacillus subtilis (strain 168)), P80244 | purified B. subtilis ClpP, FRET peptide cleavage, 20 min | Potency, µM (titrated, usually from 57.5 µM), for the others: top-dose activity change, negative = active | hit rate 1.9% among 340,000; active means well fitted falling curve with a large enough effect; inconclusive means small, poorly fitted or top-dose-only effect; inactive means no such curve, though single readings can be large or run the other way; further: the source files actives as falling curves though it sought activators and does not explain the sign; nearly all actives have a fitted effect of over 65% in size
Target sequence (P80244 whole entry, looked up): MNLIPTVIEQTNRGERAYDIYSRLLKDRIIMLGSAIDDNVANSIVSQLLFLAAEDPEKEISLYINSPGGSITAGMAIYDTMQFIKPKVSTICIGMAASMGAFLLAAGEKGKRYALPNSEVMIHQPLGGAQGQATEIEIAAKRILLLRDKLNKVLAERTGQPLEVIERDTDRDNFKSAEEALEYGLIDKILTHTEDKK
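Purified B. subtilis ClpP, 10 microg/mL final in Tris/HCl pH8 with KCl, BSA, glycerol and Tween-20, cleaved an Abz/nitrotyrosine-quenched decapeptide. Fluorescence (ex 320, em 430) was read at 0 and 20 min at room temperature. Delta was normalized to 5.8 microM ADEP and DMSO/no-enzyme controls.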
RORgamma inh: qHTS for inhibitors of ROR gamma transcriptional activity. Nuclear receptor ROR-gamma (Mus musculus), P51450. Drosophila S2 Gal4-RORgamma UAS-luciferase reporter, 20 h. Potency, µM (highest dose often 53.6 µM), for inactives: at the top dose activity change, negative = inhibition, actives largely listed as inhibitors. hit rate 5.4% among 310,000. AID 2551, 2010; further: on the % scale 0 is the no-effect control and ±100 the full control effect; nearly all actives have a fitted effect of over 60% in size
Target sequence (P51450 whole entry, looked up, the tested form may be a part): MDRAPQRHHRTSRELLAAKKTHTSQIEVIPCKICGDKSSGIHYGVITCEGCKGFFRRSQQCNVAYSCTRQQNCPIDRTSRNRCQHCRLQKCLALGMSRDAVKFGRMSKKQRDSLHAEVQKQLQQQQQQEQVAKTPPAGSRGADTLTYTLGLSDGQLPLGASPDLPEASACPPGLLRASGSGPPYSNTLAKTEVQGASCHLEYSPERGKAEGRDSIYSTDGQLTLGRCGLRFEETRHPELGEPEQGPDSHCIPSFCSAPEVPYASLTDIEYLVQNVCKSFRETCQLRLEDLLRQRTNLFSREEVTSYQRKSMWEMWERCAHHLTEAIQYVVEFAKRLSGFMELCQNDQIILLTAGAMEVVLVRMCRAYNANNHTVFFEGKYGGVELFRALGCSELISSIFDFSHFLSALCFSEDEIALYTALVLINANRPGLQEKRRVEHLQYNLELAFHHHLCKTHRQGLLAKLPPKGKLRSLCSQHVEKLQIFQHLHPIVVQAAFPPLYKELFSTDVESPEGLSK
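ROR gamma transcriptional activity was tracked as Gal4-UAS luciferase output in stably transfected Drosophila Schneider cells, with compound added 1 hr before 700 uM copper sulfate induction and a 20 hr ambient-temperature incubation.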
Gal4-VP16 FLuc: VP16 counterscreen qHTS for inhibitors of ROR gamma transcriptional activity; Drosophila S2 Gal4-VP16 UAS-luciferase, luminescence, 20 h; Potency, µM (top dose mostly 53.6 µM), for the others: top-dose activity, negative = inhibition, usual class: inhibitors; hit rate 3.5% among 310,000;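 further: Gal4-VP16 expression switched on by copper sulfate through the metallothionein promoter; on the % scale 0 is the no-effect control and ±100 the full control effect; nearly all actives have a fitted effect of over 50% in size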
Epigenetic reg: Quantitative High-Throughput Screen for Regulators of Epigenetic Control; Potency, µM (titrated, usually from 53.9 µM), for inactives: at the highest dose GFP activation, most hits filed as activators; hit rate 0.2% among 280,000; murine LDR cells, GFP reporter derepression, 30 h; AID 1865, 2009; further: % of control where 0% means no effect; nearly all actives have a fitted effect of over 60% in size
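Murine LDR cells bearing a silenced CMV-driven GFP reporter were exposed to compound for 30 h at 37 C. After PBS washes, GFP-positive cells (20-120 um objects) counted by laser-scanning microplate cytometry.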
The depositor's hits bear a star; ? = inconclusive; nt = no result shown; [ ] = remark or other dose. Unless noted, the call rests on the fitted dose curve; in most records, active means well fitted curve in the direction sought with a large enough effect; inconclusive means small, poorly fitted or top-dose-only effect, or another doubt; inactive means no such curve, though single readings can be large; an effect the other way counts as inactive or inconclusive. Potency means the concentration at half of the fitted maximal effect.

SMILES | PINK1 expr mod | Sfp inh | ClpP mod | RORgamma inh | Gal4-VP16 FLuc | Epigenetic reg
COc1ccc(OC)c(/C=C/c2nc3ccccc3c(=O)n2-c2ccc(F)c(Cl)c2)c1 | 2% | nt | -2% | nt | nt | ?
Cc1nnnn1/C(=C\c1ccccc1)C(=O)OCC(=O)N(C)C1CCS(=O)(=O)C1 (stereo not drawn) | 0% | 10% | nt | 11µM* | 0% | -4%
CN(C(=S)NC(=O)c1ccccc1)C1CCCCC1 | 4% | 7% | 0% | 1.1µM* | 1.3µM* | nt
CCCCCCC[n+]1ccc(/C=C/c2c(C)[nH]c3ccccc23)cc1 | nt | nt | -1% | nt | nt | nt
[S-]C(=Nc1ccc(Cl)cc1)N[n+]1ccccc1 | 0% | -3% | 28µM* | 5% | ? | -2%
CCOC(=O)N1CCc2c(sc3c2c(=O)n(CCc2ccccc2)c(=O)n3Cc2ccc(C)cc2C)C1 | 2% | nt | -4% | nt | nt | -3%
COc1ccccc1-c1c(C)c(C)nc(N)c1C#N | 0% | 17% | 22µM* | -20% | -7% | -2%
O=[N+]([O-])c1ccc(/C=N/Nc2nc(-c3ccccc3)c3cc(Br)ccc3n2)o1 | 10% | 9% | -2% | 2% | 4% | 2%
Clc1ccc(C=Cc2ccccn2)c(Cl)c1 | 2% | nt | nt | nt | nt | nt
Cn1c(=O)[nH]c(=O)c2c1nc(SCCN1CCCCC1)n2Cc1ccccc1 | -2% | 16% | 1% | 2% | -1% | 0%
C=CC[C@@](C(C)=O)(C(=O)OC)C(NC(=O)OC(C)(C)C)c1ccccc1 (stereo partly drawn) | nt | -15% | nt | 2% | 2% | -1%
COc1ccc(CNC(=O)c2[nH]c(C(F)(F)F)nc2-c2ccccc2)cc1OC | 1% | nt | -3% | nt | nt | nt
Cc1ccc(-n2c(C)nc3ncnc(-c4ccccc4)c32)cc1 | -1% | -1% | nt | ? | -1% | 4%
COc1ccccc1/C=N/NC(=O)C(C)Cn1cnc2ccccc21 (stereo not drawn) | 1% | 6% | -5% | 11µM* | 6% | 0%
O=C(CSc1nccn1-c1ncc(C(F)(F)F)cc1Cl)c1ccc(Cl)cc1 | 0% | -13% | 1% | 16µM* | ? | -1%
CSc1nnc(CNC(=O)/C=C/c2ccccc2Cl)n1-c1ccc(F)cc1 | 0% | nt | nt | nt | nt | nt
COc1ccc(C(=O)N=c2c(C#N)cc3c(=O)n4cccc(C)c4nc3n2Cc2ccco2)cc1 | nt | 56µM* | nt | 3% | -3% | 0%
COc1ccccc1NC(c1cccnc1)c1ccc2cccnc2c1O (stereo not drawn) | 0% | 20µM* | -1% | 11µM* | ? | 0%
Cc1ccccc1NC(=O)c1nc(S(=O)(=O)Cc2ccccc2F)ncc1Cl | 5% | nt | ? | nt | nt | nt
CCOCCOC(=O)c1ccc(NC(=O)/C=C/c2ccc(OC)c(OC)c2)cc1 | 3% | nt | 4% | nt | nt | -2%
Cc1cccc(C(=O)Nc2nnc(C3=COCCO3)o2)c1 | 0% | -4% | nt | 0.5µM* | 1µM* | -8%
O=C1/C(=C/c2ccccc2O)SC(=S)N1Cc1cccnc1 | 0% | 50µM* | 2% | ? | ? | 2%
O=C(O)c1ccc(/C=C/C(=O)c2ccc3c(c2)OCCCO3)cc1 | -2% | -9% | nt | 5µM* | 10µM* | nt
CC(C)(C)c1ccc(C(=O)N/N=C2\C3CN4CCN(C3)CC2(c2ccccc2)C4)cc1 | 2% | 4% | 22µM* | -24% | -3% | 0%
Cc1csc(C(C#N)C(=O)c2cc3ccccc3o2)n1 (stereo not drawn) | ? | 50µM* | -1% | 10µM* | -29% | -1%
SMILES | PINK1 expr mod | Sfp inh | ClpP mod | RORgamma inh | Gal4-VP16 FLuc | Epigenetic reg
CC(C)NC(=O)C1CCN(C2CCN(C(=O)c3cc4c(s3)CCCCC4)CC2)CC1 | -1% | 1% | nt | 10µM* | 7.9µM* | -3%
CCc1ccc(NC(=O)c2ccc(Cn3nc(N4CCN(c5ccccc5)CC4)ccc3=O)o2)cc1 | -1% | nt | -1% | nt | nt | -2%
CSc1ccc(-c2ccc(C(=O)NCC3CCCO3)c(N3CCC(O)CC3)n2)cc1 (stereo not drawn) | 1% | nt | nt | nt | nt | nt
O=C(CSc1nnc(-c2cccs2)o1)Nc1cccc(C(F)(F)F)c1 | 0% | nt | 71% | nt | nt | -1%
COc1ccc2oc(C(=O)OCC(=O)NC3CCCCC3)c(C)c2c1 | 2% | nt | 16µM* | nt | nt | nt
CCOC(=O)c1ccc(NC(=O)CN2C(=O)c3cccnc3Oc3ccc(Cl)cc32)cc1 | 0% | nt | ? | nt | nt | -1%
Cc1sc(NC(=O)/C=C/C(=O)O)c(C(N)=O)c1-c1ccc(C(C)(C)C)cc1 | 2% | -55% | 0% | ? | -10% | -1%
COc1ccc(OC)c(C(=O)N(Cc2cc3cccc(C)c3nc2N2CCC(O)CC2)C2CC2)c1 | 1% | nt | nt | nt | nt | nt
Cn1nc(C(F)(F)F)c(C#N)c1N1CCN(c2ccc(F)cc2)CC1 | -2% | 7% | 14µM* | -1% | 5% | -1%
CC(C)C[C@H](NC(=O)c1nc[nH]c1C(=O)NCCCCCNC(=O)OC(C)(C)C)C(=O)OCc1ccccc1 | 19% | 26% | 1% | 13µM* | 6.3µM* | -4%
CCOc1ccc(N(CC)S(=O)(=O)N2CCCC(C(=O)Nc3ccc(OC)c(OC)c3)C2)cc1 (stereo not drawn) | -2% | nt | 0% | nt | nt | 0%
COC(=O)Cn1c(=NC(=O)c2ccc(Cl)s2)sc2cc(F)ccc21 | 4% | 11% | 28µM* | 23% | -2% | 2%
C/C(=N\NC(=O)c1ccc(Cl)cc1)c1ccccn1 | -1% | 8% | nt | 0.028µM* | ? | nt
Cc1cc(C)c(NC(=S)N(CCc2ccncc2)C(C)C)c(C)c1 | 1% | -9% | 2% | 0% | -9% | 2%
Cc1cc(-c2ccccc2)nc(N2CCC(C(=O)NCc3ccccc3Cl)CC2)n1 | nt | 0% | nt | ? | -6% | -1%
Cc1ccc(S(=O)(=O)CCC(=O)Nc2ccc(OC(F)(F)F)cc2)cc1 | 2% | nt | 2% | nt | nt | -1%
COC(=O)C1=C(C)N(c2cc(C)cc(C)c2)/C(=C/c2ccc(O)cc2)C1=O | 8% | 45µM* | 0% | ? | ? | 1%
CCOC(=O)c1c(N)c(C#N)c2n1CCCC2 | -1% | 11% | 32µM* | ? | -2% | 2%

Source: PubChem BioAssay (National Center for Advancing Translational Sciences (NCATS))
